# Test results as given in PubChem BioAssay (Tox21).
# Records with an inconclusive call do not appear. Entries that show only a call come without a potency. A number with no mark means an inactive call. Calls of active or inactive are those of the source. Unless noted, calls come from the whole dose curve; as a rule, active = well fitted curve in the direction sought with a large enough effect in the repeat runs; inconclusive = weak or mixed curves; inactive = no such curve, though single readings can be large; an effect the other way counts as inactive or inconclusive.
# Key:
# [1] = qHTS assay to identify aromatase inhibitors - cell viability counter screen (AID 743084);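 note: cells stimulated with testosterone during compound exposure; nearly all actives have a fitted effect of over 55% in size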; note: potency is the fitted concentration of half-maximal effect
# [2] = target: Aryl hydrocarbon receptor (Homo sapiens) (UniProt P35869); assay: qHTS assay to identify small molecule that activate the aryl hydrocarbon receptor (AhR) signaling pathway (AID 743085); note: nearly all actives have a fitted effect of over 15% in size; note: potency is the fitted concentration of half-maximal effect;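 for activation: HG2L7.5c1 human HepG2 liver cells with stably integrated DRE-driven firefly reporter; series mostly up to about 70 µM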
# Method in brief: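 Stably transfected human liver carcinoma cells (HG2L7.5c1; 20 DRE-firefly luciferase) were incubated 5 h, dosed, and kept 24 h at 37C. Agonism was scored from increased luciferase luminescence.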
# [3] = qHTS assay to identify small molecule that activate the aryl hydrocarbon receptor (AhR) signaling pathway - cell viability counter screen (AID 743086); note: nearly all actives have a fitted effect of over 45% in size; note: potency is the fitted concentration of half-maximal effect
# Method in brief: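 HepG2-AhR-luc (HG2L7.5c1) cells, 4000/well, were preincubated 5 h at 37C, exposed to compound in qHTS format for 24 hr at 37C, then given CellTiter-Fluor for 30 min; viability was read as fluorescence in the reporter wells.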
# [4] = target: Peroxisome proliferator-activated receptor gamma (Homo sapiens) (UniProt P37231); assay: qHTS assay to identify small molecule agonists of the peroxisome proliferator-activated receptor gamma (PPARg) signaling pathway (AID 743094; active = well fitted activation curve with a large enough effect in the signal ratio in the repeat runs, not every such curve was filed as active; the % refers to the signal ratio)
# Method in brief: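 GeneBLAzer PPARg UAS-bla HEK293H cells were plated, rested 5 h, then exposed to compounds for 17 h at 37C. Beta-lactamase activity was read by LiveBLAzer B/G FRET substrate fluorescence after 1 h at room temperature.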
# [5] = target: Nuclear receptor subfamily 1 group I member 2 (Rattus norvegicus) (UniProt Q9R1A7); assay: Rat pregnane X receptor (rPXR) activation by small molecules, qHTS assay (AID 1346983); conditions: rPXR luciferase reporter cells, One-Glo luminescence, 24 h; max activation: stronger effect = higher value; note: nearly all actives have a fitted effect of over 20% in size; note: potency is the fitted concentration of half-maximal effect
# Method in brief: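 Cell-based rPXR luciferase reporter assay, 2,000 cells per well, rested 5hr at 37 C before compound addition in DMSO, then 24 hr at 37 C. One-Glo reagent was added and luminescence read after 30 min at room temperature.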
# [6] = target: Nuclear receptor subfamily 1 group I member 2 (Homo sapiens) (UniProt O75469); assay: Human pregnane X receptor (PXR) activation by small molecules, qHTS assay (AID 1346985); note: nearly all actives have a fitted effect of over 40% in size; note: potency is the fitted concentration of half-maximal effect
# Method in brief: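 DPX-2 cells (HepG2 co-transfected with a PXR response element and a CYP3A4-promoter luciferase construct) were seeded at 2,000 per well, rested 5 hr at 37C, then exposed to DMSO-dissolved compounds for 24 hr. Activation was read as luciferase luminescence.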
# [7] = target: Nuclear receptor subfamily 1 group I member 2 (Homo sapiens) (UniProt O75469); assay: CYP3A4 induction through human pregnane X receptor (PXR) by small molecules, qHTS assay (AID 1346984); note: nearly all actives have a fitted effect of over 40% in size; note: potency is the fitted concentration of half-maximal effect
# Method in brief: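 DPX-2 HepG2 cells carrying a PXR response element and CYP3A4-promoter luciferase construct, treated with compounds 24 hr at 37C. Then P450-Glo CYP3A4 Luciferin-IPA substrate (3uM final) for 3 hr at 37C, One-Glo added, luminescence read.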
# Sequence of Peroxisome proliferator-activated receptor gamma (Homo sapiens) (P37231 whole entry, looked up): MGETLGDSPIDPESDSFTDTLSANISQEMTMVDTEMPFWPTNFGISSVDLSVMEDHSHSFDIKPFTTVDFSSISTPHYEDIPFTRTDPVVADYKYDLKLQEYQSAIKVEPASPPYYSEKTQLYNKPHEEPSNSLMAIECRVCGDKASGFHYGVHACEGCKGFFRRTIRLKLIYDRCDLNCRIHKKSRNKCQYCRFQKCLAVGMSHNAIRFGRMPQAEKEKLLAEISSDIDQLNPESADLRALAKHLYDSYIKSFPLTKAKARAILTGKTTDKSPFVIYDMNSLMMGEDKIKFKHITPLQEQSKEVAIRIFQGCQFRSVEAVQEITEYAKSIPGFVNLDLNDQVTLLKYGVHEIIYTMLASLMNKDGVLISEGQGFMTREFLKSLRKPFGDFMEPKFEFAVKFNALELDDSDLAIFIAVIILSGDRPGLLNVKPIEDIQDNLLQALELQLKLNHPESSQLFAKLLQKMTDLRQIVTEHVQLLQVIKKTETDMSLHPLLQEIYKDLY
# Sequence of Nuclear receptor subfamily 1 group I member 2 (Rattus norvegicus) (Q9R1A7 whole entry, looked up): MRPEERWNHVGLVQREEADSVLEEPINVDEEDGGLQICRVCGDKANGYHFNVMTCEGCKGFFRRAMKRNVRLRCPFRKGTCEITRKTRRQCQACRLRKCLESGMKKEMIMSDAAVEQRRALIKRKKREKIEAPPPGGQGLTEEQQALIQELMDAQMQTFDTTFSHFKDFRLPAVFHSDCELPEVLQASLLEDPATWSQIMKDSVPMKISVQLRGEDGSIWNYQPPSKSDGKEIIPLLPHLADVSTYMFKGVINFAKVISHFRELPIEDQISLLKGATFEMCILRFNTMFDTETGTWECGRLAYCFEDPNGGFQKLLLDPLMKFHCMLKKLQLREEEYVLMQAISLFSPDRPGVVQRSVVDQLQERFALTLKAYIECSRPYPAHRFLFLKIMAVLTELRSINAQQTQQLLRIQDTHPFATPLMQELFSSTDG
# Sequence of Aryl hydrocarbon receptor (Homo sapiens) (P35869 whole entry, looked up): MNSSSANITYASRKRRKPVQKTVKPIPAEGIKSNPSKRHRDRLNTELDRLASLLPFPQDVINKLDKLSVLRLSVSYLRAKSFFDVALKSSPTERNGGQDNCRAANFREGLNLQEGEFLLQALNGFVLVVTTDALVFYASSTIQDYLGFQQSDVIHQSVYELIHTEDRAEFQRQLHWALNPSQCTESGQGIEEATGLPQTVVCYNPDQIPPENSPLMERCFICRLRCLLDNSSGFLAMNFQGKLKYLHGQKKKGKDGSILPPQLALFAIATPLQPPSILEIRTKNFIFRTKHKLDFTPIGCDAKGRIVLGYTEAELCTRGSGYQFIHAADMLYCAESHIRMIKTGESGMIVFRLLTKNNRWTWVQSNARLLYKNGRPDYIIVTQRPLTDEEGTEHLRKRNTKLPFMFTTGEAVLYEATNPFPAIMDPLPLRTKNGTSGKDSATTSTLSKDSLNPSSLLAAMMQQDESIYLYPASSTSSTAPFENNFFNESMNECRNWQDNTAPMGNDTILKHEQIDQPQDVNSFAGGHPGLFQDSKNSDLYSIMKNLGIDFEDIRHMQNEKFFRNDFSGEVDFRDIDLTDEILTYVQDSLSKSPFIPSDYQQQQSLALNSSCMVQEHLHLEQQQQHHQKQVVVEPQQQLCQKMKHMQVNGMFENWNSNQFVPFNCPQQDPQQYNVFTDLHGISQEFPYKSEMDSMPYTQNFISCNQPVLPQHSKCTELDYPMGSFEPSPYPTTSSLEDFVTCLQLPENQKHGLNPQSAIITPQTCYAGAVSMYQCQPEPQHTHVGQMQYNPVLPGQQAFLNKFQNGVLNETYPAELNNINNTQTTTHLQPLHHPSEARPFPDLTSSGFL
compound,measurement,setting,value
O=C(O)c1c(Cl)c(Cl)c(Cl)c(Cl)c1-c1c2cc(I)c(=O)c(I)c-2oc2c(I)c(O)c(I)cc12,Potency,[1],23.7 µM (active)
same,Potency,[2],6.68 µM (active)
same,Potency,[3],23.7 µM (active)
same,Potency,[4],inactive
same,max activation,[5],-7.42%
same,Potency,[6],inactive
C[C@@](Cc1ccc(O)c(O)c1)(NN)C(=O)O,Potency,[1],inactive
same,Potency,[2],inactive
same,Potency,[3],inactive
same,Potency,[4],inactive
same,max activation,[5],-6.63%
same,Potency,[7],inactive
same,Potency,[6],inactive
c1ccc2c(c1)Sc1ccccc1N2CCN1CCCC1,Potency,[1],inactive
same,Potency,[4],inactive
same,Potency,[7],10 µM (active)
same,Potency,[6],25.1 µM (active)
CCN(CC)CCOc1ccc(-c2nc3cc(Cl)ccc3s2)cc1,Potency,[2],8.41 µM (active)
same,Potency,[5],0.794 µM (active)
same,Potency,[7],12.6 µM (active)
same,Potency,[6],10 µM (active)
CC(CN1c2ccccc2Sc2cccnc21)N(C)C (centres undefined),Potency,[1],inactive
same,Potency,[2],inactive
same,Potency,[3],inactive
same,Potency,[4],inactive
same,max activation,[5],-2.44%
same,Potency,[7],3.98 µM (active)
CCCCCCCCCCCCCCCCCCCCCC(=O)Nc1ccn([C@@H]2O[C@H](CO)[C@@H](O)[C@@H]2O)c(=O)n1,Potency,[1],inactive
same,Potency,[2],inactive
same,Potency,[3],inactive
same,Potency,[4],inactive
same,max activation,[5],-4.2%
same,Potency,[7],inactive
same,Potency,[6],inactive
C=C1C(=C/C=C2\CCC[C@]3(C)[C@@H]([C@H](C)CCCC(C)(C)O)CC[C@@H]23)C[C@@H](O)C[C@@H]1O,Potency,[1],inactive
same,Potency,[2],10.6 µM (active)
same,Potency,[3],inactive
same,max activation,[5],0.618%
same,Potency,[7],inactive
Cc1cc(/C=C/c2ccc3cc(N(C)C)ccc3[n+]2C)c(C)n1-c1ccccc1,Potency,[1],8.04 µM (active)
same,max activation,[5],-14%
same,Potency,[6],inactive
C=C[C@]1(C)C[C@@H](OC(=O)CSC(C)(C)CNC(=O)[C@H](N)C(C)C)[C@]2(C)[C@H](C)CC[C@]3(CCC(=O)[C@H]32)[C@@H](C)[C@@H]1O,Potency,[1],2.98 µM (active)
same,Potency,[2],inactive
same,Potency,[3],3.76 µM (active)
same,Potency,[7],inactive
same,Potency,[6],8.91 µM (active)
N#Cc1ccc2c(c1)N(CCCN1CCC(O)CC1)c1ccccc1S2,Potency,[1],inactive
same,Potency,[2],inactive
same,Potency,[4],inactive
same,max activation,[5],-1.43%
CN1CCN(C2=Nc3ccccc3Cc3ccccc32)CC1,Potency,[1],inactive
same,Potency,[2],inactive
same,Potency,[3],inactive
same,Potency,[4],inactive
O=C(OCCO)c1ccccc1O,Potency,[1],inactive
same,Potency,[2],inactive
same,Potency,[3],inactive
same,Potency,[4],inactive
CC(CN(C)C)CN1c2ccccc2S(=O)(=O)c2ccccc21 (centres undefined),Potency,[4],inactive
O=C(CCCN1CCC(C(=O)c2ccc(F)cc2)CC1)c1ccc(F)cc1,Potency,[1],inactive
same,Potency,[2],inactive
same,Potency,[3],inactive
same,Potency,[4],inactive
same,Potency,[6],15.8 µM (active)
CC(CC(c1ccccc1)c1ccccc1)NC(C)(C)C (centres undefined),Potency,[1],inactive
same,Potency,[2],inactive
same,Potency,[3],inactive
same,Potency,[4],inactive
CCCCCCCCCCCCCCCC(=O)O[C@@H]1CC(C)=C(/C=C/C(C)=C/C=C/C(C)=C/C=C/C=C(C)/C=C/C=C(C)/C=C/C2=C(C)C[C@@H](OC(=O)CCCCCCCCCCCCCCC)CC2(C)C)C(C)(C)C1,Potency,[1],inactive
same,Potency,[3],inactive
same,Potency,[4],inactive
O=S(O)CNc1ccc(S(=O)(=O)c2ccc(NCS(=O)O)cc2)cc1,Potency,[1],inactive
same,Potency,[2],inactive
same,Potency,[3],inactive
same,Potency,[4],inactive
CCCC(=O)O[C@]1(C(=O)COC(=O)CC)[C@@H](C)C[C@H]2[C@@H]3CCC4=CC(=O)C=C[C@]4(C)[C@@]3(F)[C@@H](O)C[C@@]21C,Potency,[1],inactive
O=C(CCCN1CCC(n2c(=S)[nH]c3ccccc32)CC1)c1ccc(F)cc1,Potency,[1],inactive
same,Potency,[2],11.9 µM (active)
same,Potency,[3],inactive
N[C@@H](C(=O)N[C@@H]1C(=O)N2C(C(=O)O)=C(CSc3cn[nH]n3)CS[C@H]12)c1ccc(O)cc1,Potency,[1],inactive
same,Potency,[3],inactive
same,Potency,[4],inactive
CC(CN1c2ccccc2Sc2ccc(S(=O)(=O)N(C)C)cc21)N(C)C (centres undefined),Potency,[1],inactive
same,Potency,[4],inactive
C[C@]12C=CC(=O)C=C1CC[C@@H]1[C@@H]2[C@@H](O)C[C@@]2(C)[C@H]1CC[C@]2(O)C(=O)COC(=O)CCC(=O)O,Potency,[1],inactive
same,Potency,[3],inactive
same,Potency,[4],inactive
CCN(CC)CCOC(=O)c1ccc(N)cc1Cl,Potency,[1],inactive
same,Potency,[3],inactive
same,Potency,[4],inactive
Cc1ccccc1CNc1ncnc2c1ncn2[C@@H]1O[C@H](CO)[C@@H](O)[C@H]1O,Potency,[1],inactive
same,Potency,[2],inactive
same,Potency,[3],inactive
